# Laboratory results taken from PubChem BioAssay.
# “And” between values parts separate entries of the source, which are not always exact repeats. Identical values can stand only once. Records with an inconclusive call do not appear. For part of these data: Potency and affinity values are given separately. The source made the active and inactive calls.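 The calls were made as follows, unless noted: active = at least 20% inhibition of 6-phosphogluconate dehydrogenase activity; inactive = the rest.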
# Columns and labels:
# [1] = P. berghei load reduction in hepatocytes – cell-based, HepG2, luciferase luminescence, HepG2 viability, primary screen (AID 624349; in the data active = parasite load remaining mostly below about 12%, no sharp cut-off; inactive = mostly above about 10%;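 also: 100% = mean of DMSO negative control wells on the same plate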); conditions: P. berghei liver stage in HepG2, luciferase luminescence, concentration not given here; parasite load remaining: stronger effect = lower value; viability: measured here: HepG2 viability without parasites
# [2] = target: 6-phosphogluconate dehydrogenase, decarboxylating (Homo sapiens) (UniProt P52209); assay: inhibition of human phosphogluconate dehydrogenase – biochemical, recombinant enzyme, NADPH absorbance, primary screen (AID 1159550); conditions: recombinant 6PGD, NADPH absorbance 341 nm; at 10 µM; stronger effect = higher value
# [3] = EMT-state selective cytotoxicity in co-culture – imaging, PC-3E GFP, TEM4-18 mCherry, primary screen (AID 1345086;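 active = compounds killing one labelled cell type while sparing the other, by normalised counts and ratio limits, not self-fluorescent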;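 as to all read-outs here: cells exposed to compound for 72 h before imaging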;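 as to red/green cell ratio (normalised): normalised mesenchymal count divided by normalised epithelial count so high means epithelial killing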); conditions: PC-3E GFP / TEM4-18 mCherry co-culture, imaging cell counts, at 1 µM; for red/green cell ratio (normalised): actives lie on both sides
# [4] = tested on: Aerobactin synthetase IucA (Klebsiella pneumoniae hvKP1); assay: IucA enzyme inhibition, primary screen, biochemical, Spectrum library (AID 1346200; call rule not given here;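 also: 100% = wells without compound and 0% = wells lacking enzyme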); conditions: malachite green pyrophosphate, A620, at 8 µM, stronger effect = lower value
# [5] = viability loss with induced miR-34 in A549 – imaging, A549 dox-inducible miR-34, nuclei and caspase counts, primary screen (AID 1347080;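 active = compounds whose cell count with miR-34 switched on is under 0.7 times the count with it off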); conditions: A549 miR-34 inducible, Hoechst nuclei count, 48 h
# [6] = MELAS cybrid and Rieske KO viability enhancers – cell-based, MELAS cybrids, Rieske KO mouse fibroblasts, CellTiter-Glo, primary screen (AID 1508586;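 active = mean z-score across replicates of 1.96 or higher in either the MELAS or the Rieske mutant cell line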;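 also: z relative to plate mean and SD of compound and empty wells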); conditions: low glucose
# [7] = target: NAD(+) hydrolase SARM1 (Homo sapiens) (UniProt Q6SZW1); assay: blocking NAD cleavage by SARM1 SAM-TIR – cell lysate, NAD-Glo luminescence (AID 1508614;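 active = compound whose remaining NAD level is above about 45 nM, limit read from the data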;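 also: higher remaining NAD means stronger inhibition of SARM1 NADase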); conditions: SAM-TIR HEK293T lysate NADase, at 1 µM, stronger effect = higher value
# [8] = target: Mitogen-activated protein kinase 7 (Homo sapiens) (UniProt Q13164); assay: Gal4-ERK5 driven luciferase induction – cell-based, HTS, primary screen (AID 1508626;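 active = luciferase signal above three times the same-plate solvent-only control wells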;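 also: luciferase driven by Gal4-ERK5 fusion binding five Gal4 sites before minimal TATA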); conditions: HeLa Gal4-ERK5 transactivation, 18 h, at 5 µM, stronger effect = higher value
# [9] = galactose survival enhancers in mitochondrial complex I cybrids – cell-based, galactose medium, ATP luminescence, primary screen (AID 1645843;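 active = z-score of at least 1.8 in each of two replicates, scored against plate mean and spread of sample wells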;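 also: positive z means more ATP and so rescue of galactose-driven cybrid death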); conditions: complex I mutant cybrid cells, 72 h, stronger effect = higher value
# [10] = compounds altering viability of human ES cells (AID 493140; call rule not given here;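 also: cells exposed to compounds for four days before counting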); conditions: human embryonic stem cell survival screen; stronger effect = higher value
# [11] = tested on: Aerobactin synthetase IucA (Klebsiella pneumoniae, hypervirulent); assay: biochemical IucA inhibition screen of LOPAC library by absorbance (AID 1346212; call rule not given here;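 also: 100% = no compound wells and 0% = no enzyme wells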); conditions: IucA enzyme assay, absorbance (OD) readout; stronger effect = lower value; concentration not given here
# [12] = blockers of polyQ-driven CASP3 activation – cell-based (AID 1583); conditions: polyglutamine-induced caspase-3 activation, cell assay; stronger effect = higher value;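 tested at 10 µM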
# [13] = yeast 75Q aggregation reduction – 75Q-TubU reporter (AID 1593); conditions: Yeast 75Q polyglutamine aggregation reporter
# [14] = restoration of touch response, mutant HTT neurons – whole organism, C. elegans mechanosensory neurons, N-terminal huntingtin (AID 1599); conditions: C. elegans polyQ-huntingtin mechanosensory neurons, stronger effect = higher value
# [15] = blockers of cytochrome c efflux from mitochondria – biochemical, purified mitochondria (AID 1603); conditions: stronger effect = lower value;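 also: mouse liver mitochondria challenged with calcium chloride; signal normalized to the plate average as 100%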
# [16] = polyglutamine aggregate formation blockers (AID 1604); conditions: polyglutamine-induced protein aggregation inhibition assay; stronger effect = higher value; tested at 2.5 µM
# [17] = glutamate transport activators, MN-1 cells, MN-1 cell line (AID 1612); conditions: MN-1 motor neuron cells, stronger effect = higher value;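 also: tested at 1 µM final; 0% = mean of DMSO vehicle wells on each plate; positive means more glutamate uptake than control and negative means less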
# [18] = 75Q-TubH aggregate inhibition, S. cerevisiae, yeast (AID 1616); conditions: S. cerevisiae 75Q-TubH polyglutamine aggregation suppression; stronger effect = higher value
# [19] = GFP-Q80 aggregate reduction, neuronal-like cells, cell-based, NGF-treated PC12, GFPQ80 (AID 1614); conditions: PC12 NGF-treated GFP-polyQ80 inclusion reduction;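 also: lower means fewer inclusions and 0 means no inclusions at all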
# [20] = target: ATP-dependent translocase ABCB1 (Homo sapiens) (UniProt P08183); assay: P-glycoprotein substrate transport blockade – cell-based (AID 377; in the data active = fluorescence slope change above about 50%); conditions: MDR1-expressing cells, fluorescent substrate accumulation slope; stronger effect = higher value; concentration not given here
# [21] = measured here: epithelial PC-3E GFP cell survival
# [22] = measured here: mesenchymal TEM4-18 mCherry cell survival
# [23] = measured here: relative caspase fold change +Dox/-Dox
# [24] = measured here: total cells with miR-34 induction, stronger effect = lower value
# [25] = measured here: total cells without miR-34 induction
# [26] = MELAS cybrid survival, CellTiter-Glo 48 h, stronger effect = higher value
# [27] = Rieske KO mouse fibroblast survival, CellTiter-Glo 72 h
# Sequence of 6-phosphogluconate dehydrogenase, decarboxylating (Homo sapiens) (P52209 whole entry, looked up): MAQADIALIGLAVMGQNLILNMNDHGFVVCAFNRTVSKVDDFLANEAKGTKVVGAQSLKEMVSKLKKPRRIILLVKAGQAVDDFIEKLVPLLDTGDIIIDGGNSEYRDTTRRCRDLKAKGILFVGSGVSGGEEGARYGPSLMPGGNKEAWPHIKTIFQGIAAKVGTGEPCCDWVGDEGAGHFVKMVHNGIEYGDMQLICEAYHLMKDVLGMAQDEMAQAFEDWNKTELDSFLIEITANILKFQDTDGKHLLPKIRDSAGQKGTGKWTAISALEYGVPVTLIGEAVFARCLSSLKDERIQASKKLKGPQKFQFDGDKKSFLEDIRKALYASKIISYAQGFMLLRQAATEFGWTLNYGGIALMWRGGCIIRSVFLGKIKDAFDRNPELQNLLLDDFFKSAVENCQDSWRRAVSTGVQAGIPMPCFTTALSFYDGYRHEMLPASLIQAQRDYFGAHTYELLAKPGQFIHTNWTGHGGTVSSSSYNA
# Sequence of NAD(+) hydrolase SARM1 (Homo sapiens) (Q6SZW1 whole entry, looked up, the tested form may be a part): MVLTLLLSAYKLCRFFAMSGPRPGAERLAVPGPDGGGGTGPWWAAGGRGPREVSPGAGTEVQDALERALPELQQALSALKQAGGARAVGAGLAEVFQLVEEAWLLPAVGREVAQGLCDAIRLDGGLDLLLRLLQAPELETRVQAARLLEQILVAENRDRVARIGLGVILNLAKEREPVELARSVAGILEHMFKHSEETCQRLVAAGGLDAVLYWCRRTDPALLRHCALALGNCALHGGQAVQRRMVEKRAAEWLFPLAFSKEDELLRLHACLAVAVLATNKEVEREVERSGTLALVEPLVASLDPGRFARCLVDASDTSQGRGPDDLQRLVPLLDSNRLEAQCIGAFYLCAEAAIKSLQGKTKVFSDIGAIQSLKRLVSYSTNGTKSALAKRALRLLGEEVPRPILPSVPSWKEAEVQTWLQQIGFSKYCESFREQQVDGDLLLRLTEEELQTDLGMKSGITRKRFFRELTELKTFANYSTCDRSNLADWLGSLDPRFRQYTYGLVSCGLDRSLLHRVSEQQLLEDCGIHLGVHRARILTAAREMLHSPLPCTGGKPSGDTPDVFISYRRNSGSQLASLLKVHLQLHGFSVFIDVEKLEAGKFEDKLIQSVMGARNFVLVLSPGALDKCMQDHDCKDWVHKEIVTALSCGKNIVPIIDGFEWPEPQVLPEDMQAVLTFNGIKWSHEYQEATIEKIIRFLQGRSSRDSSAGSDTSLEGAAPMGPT
# Sequence of Mitogen-activated protein kinase 7 (Homo sapiens) (Q13164 whole entry, looked up, the tested form may be a part): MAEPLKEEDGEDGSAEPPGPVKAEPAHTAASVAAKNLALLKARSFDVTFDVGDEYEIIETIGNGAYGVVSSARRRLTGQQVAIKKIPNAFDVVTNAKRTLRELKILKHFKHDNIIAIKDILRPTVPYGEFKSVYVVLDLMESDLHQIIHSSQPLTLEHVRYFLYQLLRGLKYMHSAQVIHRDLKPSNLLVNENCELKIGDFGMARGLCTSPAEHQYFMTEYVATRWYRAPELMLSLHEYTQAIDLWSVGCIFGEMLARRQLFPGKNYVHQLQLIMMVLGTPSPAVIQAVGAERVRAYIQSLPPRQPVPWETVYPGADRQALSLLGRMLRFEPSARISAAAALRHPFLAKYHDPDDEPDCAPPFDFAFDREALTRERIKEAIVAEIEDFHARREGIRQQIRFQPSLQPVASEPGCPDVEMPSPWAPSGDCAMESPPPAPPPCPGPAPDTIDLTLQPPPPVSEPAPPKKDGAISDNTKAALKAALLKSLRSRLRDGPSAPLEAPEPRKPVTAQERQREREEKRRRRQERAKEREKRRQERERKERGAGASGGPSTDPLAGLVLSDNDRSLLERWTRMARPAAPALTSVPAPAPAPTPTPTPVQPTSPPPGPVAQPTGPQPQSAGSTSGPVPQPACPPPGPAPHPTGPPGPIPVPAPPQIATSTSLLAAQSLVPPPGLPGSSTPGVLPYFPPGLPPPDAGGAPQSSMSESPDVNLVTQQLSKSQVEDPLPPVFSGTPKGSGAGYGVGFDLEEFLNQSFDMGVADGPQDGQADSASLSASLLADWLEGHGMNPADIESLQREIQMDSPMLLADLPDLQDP
# Sequence of ATP-dependent translocase ABCB1 (Homo sapiens) (P08183 whole entry, looked up): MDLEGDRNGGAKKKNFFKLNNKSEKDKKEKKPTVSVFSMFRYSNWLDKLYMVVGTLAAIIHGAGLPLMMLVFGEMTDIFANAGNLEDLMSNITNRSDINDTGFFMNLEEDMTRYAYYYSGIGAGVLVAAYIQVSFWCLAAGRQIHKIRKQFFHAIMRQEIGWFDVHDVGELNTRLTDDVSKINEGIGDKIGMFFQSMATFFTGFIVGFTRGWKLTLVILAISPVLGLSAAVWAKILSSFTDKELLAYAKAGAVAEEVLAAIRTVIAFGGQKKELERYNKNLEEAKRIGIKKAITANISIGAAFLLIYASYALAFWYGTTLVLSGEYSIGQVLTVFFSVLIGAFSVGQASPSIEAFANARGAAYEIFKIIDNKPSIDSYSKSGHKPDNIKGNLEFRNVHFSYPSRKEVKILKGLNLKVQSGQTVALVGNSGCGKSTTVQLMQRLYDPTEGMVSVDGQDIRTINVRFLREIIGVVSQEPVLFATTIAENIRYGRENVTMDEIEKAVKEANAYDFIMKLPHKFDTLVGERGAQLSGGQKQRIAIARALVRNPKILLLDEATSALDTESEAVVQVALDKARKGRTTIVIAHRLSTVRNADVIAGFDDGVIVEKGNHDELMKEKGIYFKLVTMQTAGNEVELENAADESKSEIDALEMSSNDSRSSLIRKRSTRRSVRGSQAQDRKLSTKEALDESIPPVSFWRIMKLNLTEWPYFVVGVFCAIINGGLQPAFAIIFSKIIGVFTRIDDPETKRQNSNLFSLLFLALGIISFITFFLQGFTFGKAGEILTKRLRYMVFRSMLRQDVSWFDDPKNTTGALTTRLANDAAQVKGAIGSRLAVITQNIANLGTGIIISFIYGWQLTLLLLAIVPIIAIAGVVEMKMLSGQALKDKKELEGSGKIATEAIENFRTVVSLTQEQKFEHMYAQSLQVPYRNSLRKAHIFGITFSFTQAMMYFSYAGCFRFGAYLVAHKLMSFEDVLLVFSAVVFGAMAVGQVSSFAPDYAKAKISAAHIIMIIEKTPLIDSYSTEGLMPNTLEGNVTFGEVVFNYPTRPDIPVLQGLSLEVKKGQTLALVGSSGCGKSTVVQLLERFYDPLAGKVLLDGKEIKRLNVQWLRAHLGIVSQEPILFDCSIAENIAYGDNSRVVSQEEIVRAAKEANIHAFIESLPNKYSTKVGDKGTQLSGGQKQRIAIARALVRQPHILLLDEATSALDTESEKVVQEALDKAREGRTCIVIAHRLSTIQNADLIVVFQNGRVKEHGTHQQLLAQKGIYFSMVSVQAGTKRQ
structure (smiles),measurement,setting,value
NC(=O)CS(=O)C(c1ccccc1)c1ccccc1 (stereo unspecified),parasite load remaining,[1],153% (inactive) and 44.2% (inactive) and 93% (inactive)
same,viability,[1],83% and 104% and 71.7%
same,inhibition,[2],-7.07% (inactive)
same,red/green cell ratio (normalised),[3],1.19 (inactive)
same,normalised cell number,[3]; [21],1.04
same,normalised cell number,[3]; [22],1.24
same,activity remaining,[4],120% (inactive)
same,fold change,[5]; stronger effect = lower value,0.912 (inactive) and 0.928 (inactive) and 0.913 (inactive)
same,fold change,[5]; [23],0.934 and 0.471 and 9.69
same,cell count,[5]; [24],8970 and 9060 and 12100
same,cell count,[5]; [25],9830 and 9770 and 13200
same,z-score,[6]; [26],0.264 (inactive)
same,z-score,[6]; [27],0.0685
same,remaining NAD,[7],10 nM (inactive)
same,luciferase signal,[8],40 AU (inactive)
same,z-score,[9],0.66 (inactive)
c1ccc2c(c1)cc1ccc3cccc4ccc2c1c34,inhibition,[2],5.92% (inactive)
same,red/green cell ratio (normalised),[3],0.86 (inactive)
same,normalised cell number,[3]; [21],1.22
same,normalised cell number,[3]; [22],1.05
O=C1CC2OCC=C3CN4CCC56c7ccccc7N1C5C2C3CC46 (stereo unspecified),inhibition,[2],-2.71% (inactive)
CC[C@H]1CN2CC[C@H]1C[C@@H]2[C@@H](O)c1ccnc2ccc(OC)cc12,inhibition,[2],5.31% (inactive)
same,remaining NAD,[7],10 nM (inactive)
same,luciferase signal,[8],16 AU (inactive)
CC[C@H](C)C(=O)O[C@@H]1C[C@@]2(C)[C@H](c3ccoc3)OC(=O)C[C@]23OC2(C)O[C@@]34[C@H](OC(=O)C(C)C)C3(O)[C@@H](OC(=O)[C@@]5(C)O[C@@H]5C)C5(C)C[C@]3(O)[C@](C)([C@H]5CC(=O)OC)[C@@]14O2 (stereo partly specified),inhibition,[2],3.98% (inactive)
Cc1nccc2c1[nH]c1ccccc12,survival,[10],12.2 (inactive)
same,parasite load remaining,[1],94.4% (inactive) and 63.5% (inactive)
same,viability,[1],116% and 79%
same,inhibition,[2],-8.63% (inactive)
same,red/green cell ratio (normalised),[3],0.96 (inactive)
same,normalised cell number,[3]; [21],0.91
same,normalised cell number,[3]; [22],0.87
same,activity remaining,[4],102% (inactive)
same,remaining activity,[11],99.4% (inactive)
same,fold change,[5]; stronger effect = lower value,0.91 (inactive) and 0.859 (inactive)
same,fold change,"[5]; stronger effect = lower value, cell number ratio, induced over uninduced",0.856 (inactive)
same,fold change,[5]; [23],1.74 and 1.56 and 1.32
same,cell count,[5]; [24],8890 and 7490 and 7920
same,cell count,[5]; [25],9780 and 8760 and 9220
same,luciferase signal,[8],132 AU (inactive)
same,z-score,[9],-0.38 (inactive) and -0.595 (inactive)
CCCCCCCCCc1ccc(O)cc1,inhibition,[2],10.5% (inactive)
same,red/green cell ratio (normalised),[3],0.85 (inactive)
same,normalised cell number,[3]; [21],1.34
same,normalised cell number,[3]; [22],1.14
COc1ccc(C[C@H]2NC[C@H](O)[C@H]2OC(C)=O)cc1,inhibition,[12],72.2%
same,score,[13],0.1
same,rescue above control,[14],20.1
same,cytochrome c release ratio,[15],0.83
same,inhibition of aggregation,[16],100%
same,glutamate uptake change,[17],-57.2%
same,aggregation suppression score,[18],0.0246
same,parasite load remaining,[1],-43.5% (inactive) and -0.655% (inactive)
same,viability,[1],60.3% and 76.2%
same,inhibition,[2],-19.6% (inactive)
same,red/green cell ratio (normalised),[3],0.63 (inactive)
same,normalised cell number,[3]; [21],0.16
same,normalised cell number,[3]; [22],0.1
same,activity remaining,[4],92.2% (inactive)
same,fold change,[5]; stronger effect = lower value,0.919 (inactive) and 1.04 (inactive)
same,fold change,[5]; [23],1.66
same,cell count,[5]; [24],1170 and 1230
same,cell count,[5]; [25],1270 and 1190
same,luciferase signal,[8],16 AU (inactive)
same,z-score,[9],-0.88 (inactive)
O=c1ccc2cc(O[C@@H]3O[C@H](CO)[C@@H](O)[C@H](O)[C@H]3O)c(O)cc2o1,inhibition,[12],-24.4%
same,score,[13],1.12
same,rescue above control,[14],-7.81
same,cytochrome c release ratio,[15],0.85
same,inhibition of aggregation,[16],54.9%
same,glutamate uptake change,[17],18.9%
same,inclusion score,[19],2
same,aggregation suppression score,[18],1
same,parasite load remaining,[1],71.6% (inactive)
same,viability,[1],71.7%
same,inhibition,[2],-2.58% (inactive)
same,red/green cell ratio (normalised),[3],1.25 (inactive)
same,red/green cell ratio (normalised),"[3]; counts scaled to control wells, 1 = unselective",0.97 (inactive)
same,normalised cell number,[3]; [21],0.87 and 1.04
same,normalised cell number,[3]; [22],1.09 and 1
same,activity remaining,[4],95.9% (inactive)
same,luciferase signal,[8],92 AU (inactive)
O=c1c2ccccc2[se]n1-c1ccccc1,fluorescence slope change,[20],-12.9% (inactive)
same,inhibition,[12],12.1%
same,score,[13],0.32
same,cytochrome c release ratio,[15],1.88
same,inhibition of aggregation,[16],72.2%
same,glutamate uptake change,[17],26.2%
same,aggregation suppression score,[18],0.00636
same,survival,[10],0.417 (inactive)
same,parasite load remaining,[1],54.1% (inactive) and 46.2% (inactive)
same,viability,[1],93.6% and 69.7%
same,inhibition,[2],51.1% (active)
same,red/green cell ratio (normalised),[3],0.87 (inactive)
same,normalised cell number,[3]; [21],1.06
same,normalised cell number,[3]; [22],0.92
same,activity remaining,[4],-2.27% (active)
same,remaining activity,[11],-5.47% (active)
same,z-score,[6]; [26],-1.8
same,z-score,[6]; [27],2.16
same,remaining NAD,[7],10 nM (inactive)
same,z-score,[9],-1.44 (inactive)
Cc1ccc2cc3c(ccc4ccccc43)c3c2c1CC3,inhibition,[2],-6.1% (inactive)
CO[C@H]1[C@H](O)[C@H](O[C@H]2CC[C@]3(C)C4CC[C@]5(C)[C@@H](C6=CC(=O)OC6)CC[C@]5(O)C4CC[C@@H]3C2)O[C@@H](C)[C@@H]1O (stereo partly specified),inhibition,[2],11.3% (inactive)
OC1C[C@H]2CCC[C@@H](C1)N2Cc1ccccc1 (stereo partly specified),inhibition,[2],1.32% (inactive)
CC(=O)OC1CC2(C)C(c3ccoc3)CC3OC32C2(C)C(=O)C(O)=C3C(C)(C)C(=O)C=CC3(C)C12 (stereo unspecified),inhibition,[2],9.52% (inactive)
COc1cc2c(cc1OC)[C@@]13CCN4CC5=CCO[C@H]6CC(=O)N2[C@H]1[C@H]6[C@H]5C[C@H]43,parasite load remaining,[1],80.5% (inactive)
same,viability,[1],63.8%
same,inhibition,[2],7.74% (inactive)
same,remaining NAD,[7],10 nM (inactive)
same,luciferase signal,[8],76 AU (inactive)
CC(C)CC(N(C)C)C1(c2ccc(Cl)cc2)CCC1 (stereo unspecified),inhibition,[2],14.3% (inactive)
same,red/green cell ratio (normalised),[3],1.04 (inactive)
same,normalised cell number,[3]; [21],0.98
same,normalised cell number,[3]; [22],1.02
same,activity remaining,[4],121% (inactive)
same,z-score,[6]; [26],0.37 (inactive) and 0.394 (inactive)
same,z-score,[6]; [27],0.153 and 0.475
same,remaining NAD,[7],10 nM (inactive)
same,luciferase signal,[8],60 AU (inactive)
same,z-score,[9],-1.39 (inactive) and -1.34 (inactive) and -2.03 (inactive)
CN[C@@H](C)[C@@H](O)c1ccccc1,inhibition,[12],11.2%
same,score,[13],1.57
same,rescue above control,[14],-0.65
same,cytochrome c release ratio,[15],0.84
same,inhibition of aggregation,[16],80.3%
same,glutamate uptake change,[17],-5.15%
same,inclusion score,[19],2
same,aggregation suppression score,[18],1.15
same,parasite load remaining,[1],106% (inactive) and 61.4% (inactive)
same,viability,[1],73.1% and 87.5%
same,inhibition,[2],2.73% (inactive)
same,red/green cell ratio (normalised),[3],1.05 (inactive)
same,normalised cell number,[3]; [21],1.12
same,normalised cell number,[3]; [22],1.18
same,activity remaining,[4],98.2% (inactive)
same,fold change,[5]; stronger effect = lower value,0.905 (inactive)
same,fold change,[5]; [23],3.17
same,cell count,[5]; [24],11300
same,cell count,[5]; [25],12500
same,luciferase signal,[8],36 AU (inactive)
